What was measured:
Test in all cases: DAPPL (digital affinity profiling via proximity ligation, sequencing); 10 mM Tris-HCl pH 7.5, 50 mM NaCl, 1 mM DTT, 4% glycerol, room temperature, 30 min; GST-TFs on glutathione beads, 16-mer random dsDNA library, 0.1% formaldehyde crosslink after washing; high values mean tight binding
FEV = target: T1, FEV (Homo sapiens, UniProt Q99581 1-238); details: protein: recombinant; tags: N-terminal GST; dsDNA, one strand shown
T1 sequence: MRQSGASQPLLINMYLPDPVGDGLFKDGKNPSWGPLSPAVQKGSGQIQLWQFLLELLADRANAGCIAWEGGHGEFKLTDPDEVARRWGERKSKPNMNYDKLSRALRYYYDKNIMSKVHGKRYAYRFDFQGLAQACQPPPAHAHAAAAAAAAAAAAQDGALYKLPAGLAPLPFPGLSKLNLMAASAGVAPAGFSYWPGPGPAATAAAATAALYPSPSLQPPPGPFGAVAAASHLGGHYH
How it was run: (§1)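 Pools were built from human transcription factors expressed in yeast as GST fusions, captured on glutathione beads and DNA-barcoded, along with a tag-only sample. Incubation with 200 nmole of a 16-mer random double-stranded DNA library lasted 30 min at room temperature in Tris/NaCl/DTT/glycerol buffer, and was followed by washing, 0.1% formaldehyde crosslinking, proximity ligation, PCR amplification and Illumina NextSeq500 sequencing. Binding signal is the quotient of each hexamer's read frequency for a factor and its frequency for the tag-only sample.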

ETV5 = ETV5 (Homo sapiens, UniProt P41161 1-510); details: protein: recombinant; tags: N-terminal GST; dsDNA, one strand shown
Sequence of ETV5 (P41161 whole entry): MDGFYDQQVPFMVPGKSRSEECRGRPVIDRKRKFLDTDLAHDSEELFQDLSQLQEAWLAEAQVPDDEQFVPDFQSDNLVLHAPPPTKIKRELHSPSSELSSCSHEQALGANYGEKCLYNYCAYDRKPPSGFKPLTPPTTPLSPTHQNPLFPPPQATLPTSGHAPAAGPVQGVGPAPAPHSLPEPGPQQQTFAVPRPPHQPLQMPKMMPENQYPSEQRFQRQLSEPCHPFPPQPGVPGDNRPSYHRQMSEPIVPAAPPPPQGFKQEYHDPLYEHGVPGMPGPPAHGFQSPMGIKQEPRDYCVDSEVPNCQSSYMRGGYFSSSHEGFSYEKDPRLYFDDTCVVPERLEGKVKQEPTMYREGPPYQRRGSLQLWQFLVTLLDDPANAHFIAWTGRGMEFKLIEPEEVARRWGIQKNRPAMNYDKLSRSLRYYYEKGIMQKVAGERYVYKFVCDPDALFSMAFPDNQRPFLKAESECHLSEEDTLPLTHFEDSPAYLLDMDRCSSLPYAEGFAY
How it was run: as §1

HSF1 = HSF1 (Homo sapiens, UniProt Q00613 1-529); details: protein: recombinant; tags: N-terminal GST; chain copies: 3; dsDNA, one strand shown
Sequence of HSF1 (Q00613 whole entry): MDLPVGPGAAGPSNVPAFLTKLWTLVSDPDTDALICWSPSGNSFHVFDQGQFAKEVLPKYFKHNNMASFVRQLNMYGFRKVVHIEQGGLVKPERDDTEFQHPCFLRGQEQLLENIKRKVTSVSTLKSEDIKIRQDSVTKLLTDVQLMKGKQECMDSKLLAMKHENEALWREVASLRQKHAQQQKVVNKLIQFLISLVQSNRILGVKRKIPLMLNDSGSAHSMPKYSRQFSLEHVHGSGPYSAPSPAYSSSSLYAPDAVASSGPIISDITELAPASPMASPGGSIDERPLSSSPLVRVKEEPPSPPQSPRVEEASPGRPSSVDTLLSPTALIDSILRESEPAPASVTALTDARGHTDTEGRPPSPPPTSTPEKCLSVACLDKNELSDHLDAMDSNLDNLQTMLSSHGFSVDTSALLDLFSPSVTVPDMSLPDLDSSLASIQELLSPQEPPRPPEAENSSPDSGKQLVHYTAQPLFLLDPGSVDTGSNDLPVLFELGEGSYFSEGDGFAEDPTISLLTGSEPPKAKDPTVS
How it was run: as §1

SPIC = target: T2, SPIC (Homo sapiens, UniProt Q8N5J4 1-248); details: protein: recombinant; tags: N-terminal GST; dsDNA, one strand shown
T2 sequence: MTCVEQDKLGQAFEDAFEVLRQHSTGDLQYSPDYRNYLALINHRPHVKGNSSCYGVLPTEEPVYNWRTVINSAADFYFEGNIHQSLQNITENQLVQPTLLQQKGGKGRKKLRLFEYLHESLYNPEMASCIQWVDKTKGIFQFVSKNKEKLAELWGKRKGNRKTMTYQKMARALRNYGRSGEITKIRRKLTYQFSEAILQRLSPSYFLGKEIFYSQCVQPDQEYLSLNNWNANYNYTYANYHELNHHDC
How it was run: as §1

ELF4 = ELF4 (Homo sapiens, UniProt Q99607 1-663); details: protein: recombinant; tags: N-terminal GST; dsDNA, one strand shown
Sequence of ELF4 (Q99607 whole entry): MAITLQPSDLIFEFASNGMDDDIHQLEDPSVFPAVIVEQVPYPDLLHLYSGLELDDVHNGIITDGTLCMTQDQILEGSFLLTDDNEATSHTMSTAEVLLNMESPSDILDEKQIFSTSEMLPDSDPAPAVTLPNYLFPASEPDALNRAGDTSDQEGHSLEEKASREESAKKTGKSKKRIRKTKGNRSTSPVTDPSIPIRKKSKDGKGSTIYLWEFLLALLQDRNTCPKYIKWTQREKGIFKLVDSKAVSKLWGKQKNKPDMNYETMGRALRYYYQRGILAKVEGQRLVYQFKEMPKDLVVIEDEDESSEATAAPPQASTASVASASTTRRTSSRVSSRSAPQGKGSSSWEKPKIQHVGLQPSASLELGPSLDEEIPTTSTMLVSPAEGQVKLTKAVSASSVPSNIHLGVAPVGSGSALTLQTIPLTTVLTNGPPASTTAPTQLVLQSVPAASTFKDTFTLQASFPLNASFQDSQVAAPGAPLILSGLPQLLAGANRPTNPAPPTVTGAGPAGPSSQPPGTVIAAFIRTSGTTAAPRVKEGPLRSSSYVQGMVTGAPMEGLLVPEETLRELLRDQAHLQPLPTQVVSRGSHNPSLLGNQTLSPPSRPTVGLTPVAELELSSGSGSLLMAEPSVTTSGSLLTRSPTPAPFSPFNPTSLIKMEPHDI
How it was run: as §1

ELK4 = target: T3, ELK4 (Homo sapiens, UniProt P28324-2 1-405); details: protein: recombinant; tags: N-terminal GST; dsDNA, one strand shown
T3 sequence: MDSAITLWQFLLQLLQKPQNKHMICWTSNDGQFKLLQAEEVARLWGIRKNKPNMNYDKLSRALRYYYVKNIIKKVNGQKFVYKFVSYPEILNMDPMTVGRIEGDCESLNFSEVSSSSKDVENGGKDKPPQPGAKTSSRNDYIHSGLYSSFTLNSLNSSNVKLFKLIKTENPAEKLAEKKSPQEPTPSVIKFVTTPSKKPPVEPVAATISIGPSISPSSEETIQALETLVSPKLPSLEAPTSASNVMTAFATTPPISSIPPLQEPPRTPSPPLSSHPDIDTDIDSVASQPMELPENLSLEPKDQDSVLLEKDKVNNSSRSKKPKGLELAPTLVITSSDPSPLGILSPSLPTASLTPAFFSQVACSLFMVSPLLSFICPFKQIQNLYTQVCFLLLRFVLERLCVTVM
How it was run: as §1

ETV2 = target: T4, ETV2 (Homo sapiens, UniProt O00321 1-342); details: protein: recombinant; tags: N-terminal GST; dsDNA, one strand shown
T4 sequence: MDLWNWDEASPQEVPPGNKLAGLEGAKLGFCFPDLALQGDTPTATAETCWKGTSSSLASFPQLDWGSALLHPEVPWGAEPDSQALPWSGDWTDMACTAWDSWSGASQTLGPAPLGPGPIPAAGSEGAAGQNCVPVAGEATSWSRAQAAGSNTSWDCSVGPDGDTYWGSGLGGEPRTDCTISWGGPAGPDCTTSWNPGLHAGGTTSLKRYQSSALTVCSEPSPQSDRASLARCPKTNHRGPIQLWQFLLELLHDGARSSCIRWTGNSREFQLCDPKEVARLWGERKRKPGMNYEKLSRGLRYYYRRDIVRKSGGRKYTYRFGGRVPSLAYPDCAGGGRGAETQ
How it was run: as §1

ELF3 = target: T5, ELF3 (Homo sapiens, UniProt P78545 1-371); details: protein: recombinant; tags: N-terminal GST; dsDNA, one strand shown
T5 sequence: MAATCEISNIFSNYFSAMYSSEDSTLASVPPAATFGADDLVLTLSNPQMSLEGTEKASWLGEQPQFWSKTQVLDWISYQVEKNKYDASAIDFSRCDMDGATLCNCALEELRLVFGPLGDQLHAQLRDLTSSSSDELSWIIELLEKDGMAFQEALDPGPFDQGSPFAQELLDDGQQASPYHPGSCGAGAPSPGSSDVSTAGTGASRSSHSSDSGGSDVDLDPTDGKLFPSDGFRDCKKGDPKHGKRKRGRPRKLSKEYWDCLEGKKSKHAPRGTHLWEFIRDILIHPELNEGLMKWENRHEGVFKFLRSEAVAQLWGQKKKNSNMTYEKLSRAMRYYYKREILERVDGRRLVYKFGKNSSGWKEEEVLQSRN
How it was run: as §1

CRX = CRX (Homo sapiens, UniProt O43186 1-299); details: protein: recombinant; tags: N-terminal GST; dsDNA, one strand shown
Sequence of CRX (O43186 whole entry): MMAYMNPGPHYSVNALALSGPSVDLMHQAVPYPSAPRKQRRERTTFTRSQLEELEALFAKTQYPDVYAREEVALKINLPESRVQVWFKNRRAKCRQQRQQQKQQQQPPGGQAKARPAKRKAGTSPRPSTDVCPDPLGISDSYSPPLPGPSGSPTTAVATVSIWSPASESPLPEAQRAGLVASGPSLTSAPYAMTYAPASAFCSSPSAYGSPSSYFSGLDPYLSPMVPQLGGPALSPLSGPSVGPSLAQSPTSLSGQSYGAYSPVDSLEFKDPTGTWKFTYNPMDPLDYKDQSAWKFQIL
How it was run: as §1

ETV1 = ETV1 (Homo sapiens, UniProt P50549 1-477); details: protein: recombinant; tags: N-terminal GST; dsDNA, one strand shown
Sequence of ETV1 (P50549 whole entry): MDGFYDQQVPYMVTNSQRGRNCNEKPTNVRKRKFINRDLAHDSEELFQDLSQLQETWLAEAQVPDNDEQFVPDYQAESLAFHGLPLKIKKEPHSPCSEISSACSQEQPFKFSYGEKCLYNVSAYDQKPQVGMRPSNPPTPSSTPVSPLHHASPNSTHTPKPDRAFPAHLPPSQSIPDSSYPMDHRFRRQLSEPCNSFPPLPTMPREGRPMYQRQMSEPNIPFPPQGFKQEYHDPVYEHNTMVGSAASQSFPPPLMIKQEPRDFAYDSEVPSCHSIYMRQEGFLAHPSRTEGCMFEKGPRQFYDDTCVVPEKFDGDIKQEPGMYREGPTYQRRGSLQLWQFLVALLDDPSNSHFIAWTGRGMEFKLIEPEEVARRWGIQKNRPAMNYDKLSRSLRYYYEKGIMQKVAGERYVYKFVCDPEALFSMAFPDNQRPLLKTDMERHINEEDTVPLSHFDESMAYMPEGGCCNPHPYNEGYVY
How it was run: as §1

## TAATCC
FEV
  binding signal: 1.24 fold enrichment (6-mer frequency, TF over GST control)
ETV5
  binding signal: 1.3 fold enrichment (6-mer frequency, TF over GST control)
HSF1
  binding signal: 4.27 fold enrichment (6-mer frequency, TF over GST control)
SPIC
  binding signal: 1.14 fold enrichment (6-mer frequency, TF over GST control)
ELF4
  binding signal: 1.23 fold enrichment (6-mer frequency, TF over GST control)
ELK4
  binding signal: 1.23 fold enrichment (6-mer frequency, TF over GST control)
ETV2
  binding signal: 1.2 fold enrichment (6-mer frequency, TF over GST control)
ELF3
  binding signal: 1.22 fold enrichment (6-mer frequency, TF over GST control)
CRX
  binding signal: 7.84 fold enrichment (6-mer frequency, TF over GST control)
ETV1
  binding signal: 1.26 fold enrichment (6-mer frequency, TF over GST control)
